Each structure is given as a SMILES string. Values joined by “and” are separate entries in the source; they are usually repeats but may differ in a detail not shown here. Identical values can stand only once. About 18,000 (4.4%) of roughly 410,000 compounds were called active. Inconclusive results (about 7%) are left out. Rule as the data show it: active = activity change below about -60%; inconclusive = no clear call, values can overlap the other calls; inactive = above about -39%. The full list was thinned out, with actives kept by preference. Some compounds were tested as several samples or in several runs, with calls that do not always agree.
% is scaled to controls: 0 for no effect and ±100 for the full control effect.

The nature of this test: qHTS Assay for inhibitors of the human cytomegalovirus (HCMV). Conditions: HFF cells, HCMV-luciferase reporter, 72 h; at 57.5 µM; stronger effect = lower value. The text has this:
NCGC Assay Overview: Infection with human cytomegalovirus (HCMV) continues to pose significant threats for pregnant women and immunocompromised hosts. HCMV causes serious morbidity and mortality in transplant recipients, and congenital HCMV is the leading infectious cause of mental retardation and deafness in children. In the 1990s, the annual costs associated with the disease burden of congenital CMV were estimated at around $2 billion. A HCMV vaccine is not available yet and HCMV therapies result in intolerable side effects and emergence of drug resistant viruses. […] Towards this goal we have developed and characterized a luciferase HCMV reporter that was initially used in 96 well plates and then optimized to 1536-well plates for utilization in screening of the MLSMR collection, the NGCG diversity collection and the NCGC Pharmaceutical Collection of approved and investigational drugs.
NCGC Assay Protocol Summary:
This is a cell-based assay for HCMV inhibition in HFFs cells. The screening used 2 compound doses and the HCMV-luciferase at MOI of 1 PFU/cell. Cells were treated and infected with HCMV. At 72 h post infection cell lysates were collected and luciferase activity was determined using the Glomax-Multi + Detection System (Promega, Madison, WI). Data were normalized to the controls for basal activity (buffer only) and known HCMV inhibitors Salinmoycin.
1536-well assay protocol for the assay:
(1) Add 3 ul CMV/HFF cell culture. 1000 cells/well in DMEM nirmal media.
(2) Incubate 16 hr at 37C.
(3) Add 23 nl control compound, 10uM of Salinomycin.
(4) Add 23 nl compounds in DMSO solution.
(5) Add 3 ul CMV suspension. Final 1 puf/ul, Virus stock 2000pfu/ul
(6) Incubate 72 hrs at 37C.
(7) Add 4 ul OneGlo Luc Reagent.
(8) Incubate 5 min at room temperature.
In general terms: Quantitative high-throughput screening tests each substance at several concentrations.
For `N#Cc1cccc(NC(=O)C2CCCN(C(=O)c3ccc(Cl)cc3)C2)c1` (configuration not stated), the activity change, negative = inhibition was -66% (active). To `COc1cc(NC(=O)c2cncc(-c3ccc(C#N)cc3)c2)cc(C(=O)Nc2cccc(C(F)(F)F)c2)c1` belongs -78.9% (active) and -65.8% (active); to `Cc1ccc(NC(=O)CS(=O)CC(=O)N(c2ccccc2)C(C)C(=O)NC2CCCC2)cc1` (configuration not stated), 4.37% (inactive); to `O=C(Nn1c(-c2ccc(Cl)cc2)nc2ccccc2c1=O)c1cccnc1Cl`, -11.2% (inactive). Consider `Cc1cc(NC(=O)CCC(=O)N(CC(=O)NCC2CCCO2)c2ccccc2)no1` (configuration not stated), for which the activity change, negative = inhibition is -24.8% (inactive). On to `Cc1nn(-c2ccccc2)nc1C(=O)OCC(=O)N1CCCCC1C` (configuration not stated), for which the activity change, negative = inhibition is 37.5% (inactive). To `COc1ccccc1Cc1c(-c2ccc(Cl)cc2)nc2c3ccccc3ccn12` belongs 22.4% (inactive); to `C[C@H]1CN([C@@H](C)CO)C(=O)CCCn2cc(nn2)CO[C@@H]1CN(C)S(=O)(=O)c1ccccc1C#N`, -5.79% (inactive); to `O=c1[nH]c2ccccc2n1C1CCN(C(c2ccnc3ccccc23)c2nnnn2Cc2ccccc2)CC1` (configuration not stated), -61.4% (active). As for `COc1cccc(CNC(=O)CN2C(=O)CCc3cc(S(=O)(=O)N4CCOCC4)ccc32)c1`, the activity change, negative = inhibition is 7.53% (inactive). Turning to `O=C(NC1CCCCC1)N1Cc2cc(N3CCCCC3)ccc2-n2nncc2C1`, the activity change, negative = inhibition was 40.9% (inactive). `COC(=O)c1ccc(C)c(NC(=O)Cn2c(C)csc2=O)c1`: the activity change, negative = inhibition is 0.424% (inactive).

For `O=C(OCCN1CCOCC1)C1(c2ccccc2)CCCCC1`, the activity change, negative = inhibition was -71.6% (active).

`COc1ccc(N2C(=O)CCC(C(=O)N(C)C3CCCCC3)C2c2ccc(OC)c(OC)c2)cc1` (configuration not stated): the activity change, negative = inhibition was -12.4% (inactive). As for `Cc1ccc2nc(-c3ccc(C)c(NC(=O)Cc4ccccc4)c3)oc2c1`, the activity change, negative = inhibition is 38% (inactive). To `CCOC(=O)c1c(NC(=O)C2(C)Cc3ccccc3C(=O)O2)sc2c1CCCC2` (configuration not stated) belongs -77.4% (active); to `Cc1ccc(CCN2CC(C(=O)NCCc3ccccc3)CC2=O)cc1` (configuration not stated), -5.82% (inactive). The result for `C[C@H](CO)N1C[C@H](C)[C@H](CN(C)C(=O)c2ccncc2)OCc2ccccc2-c2c(n(C)c3ccccc23)C1=O` reads -0.378% (inactive); that for `COc1ccc(C(C(=O)NC2CCCCC2)N(C(=O)CCl)c2ccccc2Cl)cc1` (configuration not stated), -97.5% (active); that for `CCCN(CCC)CCCNC(=O)CNC(=O)c1nn(-c2ccc(OC)cc2)c(=O)c2ccccc12`, -0.192% (inactive).

On to `CCOC(=O)/C=C/C(=O)OCC(=O)NC(c1ccccc1)c1ccccc1`, for which the activity change, negative = inhibition is -66.5% (active). `CCN(CC)c1cc(NC2CCCCC2)c2c3c(onc13)-c1ccccc1C2=O`: the activity change, negative = inhibition is -25.5% (inactive). Take `Cc1[nH]c2ccc(S(N)(=O)=O)cc2c1C`: the activity change, negative = inhibition is 28% (inactive). Consider `CCC1CCCCN1S(=O)(=O)c1ccc(NC(=O)c2cc(=O)c3ccccc3o2)cc1` (configuration not stated), for which the activity change, negative = inhibition was -21.4% (inactive). Turning to `CC(C)Cn1c(=O)c2ccccc2n2c(-c3cccc(Cl)c3)nnc12`, the activity change, negative = inhibition was 2.19% (inactive).

As to `CC(C)Cn1c(N)c(C(=O)COC(=O)CN2C(=O)C3CC=CCC3C2=O)c(=O)n(C)c1=O` (configuration not stated), the activity change, negative = inhibition is -31.7% (inactive).

Take `O=C(Nc1ccc(Cl)cc1)c1csc(C(O)c2cccc(C(F)(F)F)c2)n1` (configuration not stated): the activity change, negative = inhibition was -20.2% (inactive). For the compound `Cc1cc(Cl)c(S(=O)(=O)Nc2ccc3c(c2)OCCO3)cc1OCC(N)=O`, the activity change, negative = inhibition was -65.5% (active).

Regarding `CC(=O)N1CCCc2cc(S(=O)(=O)N3CCC(C(=O)NCc4ccc(C)cc4)CC3)ccc21`, the activity change, negative = inhibition is -4.1% (inactive). In the case of `O=C(/C=C/c1c(F)cccc1Cl)Nc1nn[nH]n1`, the activity change, negative = inhibition is -8.32% (inactive). The result for `CCOC(=O)c1cc2cc(OC)ccc2n1C1CCN(C)CC1` reads -32.2% (inactive); that for `Cc1cccc(N2CCN(S(=O)(=O)c3ccc4[nH]c5c(c4c3)CCCCC5)CC2)c1C`, 16.6% (inactive). Take `Cc1ccc(Cl)cc1NC(=O)C1CCCN(c2cnccn2)C1` (configuration not stated): the activity change, negative = inhibition is -33.4% (inactive) and -71.5% (active). `COc1ccc(CNc2nc(-c3ccc(Cl)cc3)cc(C(F)(F)F)n2)cc1`: the activity change, negative = inhibition is -7.09% (inactive). With `Cc1ccc(C)c(Cn2c(C(=O)O)c(CNCc3cccs3)c3ccccc32)c1`, the activity change, negative = inhibition is -8.87% (inactive). On to `CCOc1ccc(C(CC(=O)O)NC(=O)COc2ccccc2)cc1` (configuration not stated), for which the activity change, negative = inhibition was 36.3% (inactive). On to `Cc1ccccc1N(C(=O)CNC(=O)c1cccs1)C(C(=O)NC1CCCC1)c1ccncc1` (configuration not stated), for which the activity change, negative = inhibition is 62.4% (inactive).

On to `CCCN1C(=O)C(O)(CC(=O)c2ccc(CC)cc2)c2cc(Br)ccc21` (configuration not stated), for which the activity change, negative = inhibition is -70.2% (active). `Cc1c(NC(=O)Nc2ccc(F)c(Cl)c2)c(=O)n(-c2ccccc2)n1C`: the activity change, negative = inhibition was 1.88% (inactive). Take `CCCCCOC(=O)C1=C(C)Nc2nnnn2C1c1ccc(OC)c(OC)c1OC` (configuration not stated): the activity change, negative = inhibition was 13.7% (inactive). As for `O=C(NC1CC(=O)N(c2ccc(Cl)cc2)C1)C1CCCC1` (configuration not stated), the activity change, negative = inhibition was 16.2% (inactive). The result for `Cc1ccc(/C=C(\C#N)C(=O)Nc2cc(C)ccc2C)cc1` reads -15.9% (inactive).

The record behind these values is PubChem BioAssay AID1259415 (National Center for Advancing Translational Sciences (NCATS), 2018).
